Reference: PubChem BioAssay AID1159580 (chemical genetic matrix, 2015)
“And” between values parts separate entries of the source, which are not always exact repeats. Equal entries are not always repeated. Hit rate of the full screen: of about 5,500 compounds, about 2,000 (36%) were called active. Roughly 18% stayed inconclusive and do not appear here. Rule as the data show it: active = normalized growth mostly below about 0.91 (no sharp cut-off); inconclusive = no clear call, values can overlap the other calls; inactive = mostly above about 0.92. The list shows a part of the results.

Experiment: chemical genetic growth profiling, strain panel (AID 1159580);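 also: tested at 20 µM; growth read once vehicle control cultures reached saturation at 30 °C; 1 = growth at the plate median or of vehicle wells; lower values mean less growth of the strain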
Settings: S. cerevisiae deletion strains, growth OD

Measured: normalized growth

CCCSc1ccc2nc(NC(=O)OC)[nH]c2c1
inactive: locus YAL013W, strain DEP1, stronger effect = lower value 0.995 | locus YAL021C, strain ccr4, stronger effect = lower value 1.01 | locus YAL026C, strain drs2, stronger effect = lower value 1.01 | locus YAL030W, strain snc1, stronger effect = lower value 1 | locus YBL061C, strain skt5, stronger effect = lower value 1.01 | locus YBR009C, strain hhf1, stronger effect = lower value 1.01 | locus YBR023C, strain chs3, stronger effect = lower value 1.01 | locus YBR171W, strain sec66, stronger effect = lower value 1.02 | locus YBR229C, strain ROT2, stronger effect = lower value 0.992 | locus YBR231C, strain swc5, stronger effect = lower value 0.922 | locus YBR279W, strain paf1, stronger effect = lower value 1.01 | locus YCL011C, strain gbp2, stronger effect = lower value 1.01 | locus YCL016C, strain dcc1, stronger effect = lower value 1.01 | locus YCL061C, strain MRC1, stronger effect = lower value 1.01 | locus YCL069W, strain vba3, stronger effect = lower value 1.01 | locus YCR088W, strain abp1, stronger effect = lower value 1.01 | locus YDL005C, strain med2, stronger effect = lower value 1.03 | locus YDL035C, strain GPR1, stronger effect = lower value 0.99 | locus YDL040C, strain nat1, stronger effect = lower value 1.01 | locus YDL074C, strain BRE1, stronger effect = lower value 0.866 | locus YDL101C, strain DUN1, stronger effect = lower value 0.993 | locus YDL134C, strain PPH21, stronger effect = lower value 1.01 | locus YDL185W, strain tfp1, stronger effect = lower value 0.93 | locus YDL192W, strain arf1, stronger effect = lower value 0.971 | locus YDR001C, strain nth1, stronger effect = lower value 1.01 | locus YDR069C, strain doa4, stronger effect = lower value 0.998 | locus YDR101C, strain arx1, stronger effect = lower value 0.961 | locus YDR137W, strain rgp1, stronger effect = lower value 0.862 | locus YDR150W, strain NUM1, stronger effect = lower value 0.977 | locus YDR159W, strain sac3, stronger effect = lower value 1.04 | locus YDR162C, strain NBP2, stronger effect = lower value 0.993 | locus YDR297W, strain sur2, stronger effect = lower value 1.01 | locus YDR318W, strain mcm21, stronger effect = lower value 0.956 | locus YDR334W, strain swr1, stronger effect = lower value 0.962 | locus YDR335W, strain msn5, stronger effect = lower value 1.02 | locus YDR388W, stronger effect = lower value 0.969 | locus YDR392W, strain spt3, stronger effect = lower value 0.967 | locus YDR502C, strain sam2, stronger effect = lower value 0.966 | locus YEL037C, strain rad23, stronger effect = lower value 1 | locus YEL061C, strain CIN8 (second series), stronger effect = lower value 1.01 | locus YEL061C, strain CIN8, stronger effect = lower value 0.997 | locus YER015W, strain faa2, stronger effect = lower value 1 | locus YER016W, strain bim1, stronger effect = lower value 1.01 | locus YER110C, stronger effect = lower value 0.976 | locus YER111C, strain swi4, stronger effect = lower value 1.02 | locus YER155C, strain BEM2 (second series), stronger effect = lower value 0.999 | locus YER155C, strain BEM2, stronger effect = lower value 0.991 | locus YER167W, strain BCK2, stronger effect = lower value 0.988 | locus YFR010W, strain ubp6, stronger effect = lower value 1.02 | locus YGL078C, strain dbp3, stronger effect = lower value 0.955 | locus YGL086W, strain mad1, stronger effect = lower value 0.974 | locus YGL167C, strain pmr1, stronger effect = lower value 1.02 | locus YGL173C, strain kem1, stronger effect = lower value 1.02 | locus YGL227W, strain vid30, stronger effect = lower value 1 | locus YGL240W, strain doc1, stronger effect = lower value 1.01 | locus YGL248W, strain PDE1, stronger effect = lower value 0.996 | locus YGL253W, strain hxk2, stronger effect = lower value 1.01 | locus YGR135W, strain pre9, stronger effect = lower value 0.944 | locus YGR229C, strain SMI1, stronger effect = lower value 0.968 | locus YGR252W, strain gcn5, stronger effect = lower value 1.16 | locus YHR013C, strain ard1, stronger effect = lower value 1.01 | locus YHR027C, strain rpn1, stronger effect = lower value 1.01 | locus YHR030C, strain SLT2, stronger effect = lower value 0.99 and 0.897 | locus YHR079C, strain IRE1 (second series), stronger effect = lower value 0.942 | locus YHR079C, strain IRE1, stronger effect = lower value 0.933 | locus YHR094C, strain hxt1, stronger effect = lower value 0.965 | locus YHR129C, strain ARP1, stronger effect = lower value 0.983 | locus YHR142W, strain chs7, stronger effect = lower value 1.01 | locus YHR200W, strain rpn10, stronger effect = lower value 0.951 | locus YIL066C, strain RNR3, stronger effect = lower value 0.98 | locus YIL073C, strain SPO22, stronger effect = lower value 0.894 | locus YIL125W, strain kgd1, stronger effect = lower value 0.98 | locus YIR030C, strain dcg1, stronger effect = lower value 0.983 | locus YJL092W, strain hpr5, stronger effect = lower value 1 | locus YJL095W, strain BCK1 (second series), stronger effect = lower value 1.01 | locus YJL095W, strain BCK1, stronger effect = lower value 0.95 and 0.922 | locus YJL115W, strain asf1, stronger effect = lower value 1.02 | locus YJL129C, strain trk1, stronger effect = lower value 1.01 | locus YJL134W, strain LCB3, stronger effect = lower value 0.992 | locus YJL154C, strain vps35, stronger effect = lower value 1 | locus YJL164C, strain tpk1, stronger effect = lower value 1.01 | locus YJL166W, strain qcr8, stronger effect = lower value 1 | locus YJL168C, strain set2, stronger effect = lower value 0.969 | locus YJL187C, strain SWE1 (second series), stronger effect = lower value 0.963 | locus YJL187C, strain SWE1, stronger effect = lower value 1 | locus YJR043C, strain POL32, stronger effect = lower value 0.967 | locus YJR066W, strain TOR1, stronger effect = lower value 0.909
active: locus YBR021W, strain FUR4, stronger effect = lower value 1.2 [resistant] | locus YCL029C, strain bik1, stronger effect = lower value 0.82 | locus YDR195W, strain ref2 1.15 [resistant] | locus YEL003W, strain gim4, stronger effect = lower value 0.446 | locus YGR078C, strain PAC10, stronger effect = lower value 0.11
